The values below come from PubChem BioAssay (NCI).

SMILES strings stand for the structures. The panel holds about 83,000 compounds, 20% with a hit somewhere; the sample as a whole holds those more often.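 Compound tested at a single concentration for 48 hours in 96-well plates; a percent growth value below 10 was scored as active.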 A number with no mark means an inactive call. Active and inactive are the calls of the source.

Among the test systems are BT-549 breast; MDA-MB-435 melanoma; SW-620 colon; MCF7 breast; HCT-116 colon; HCC-2998 colon; KM12 colon.
Common to all, as to test: NCI-60 one-dose screen, 48 h (100 = growth as untreated, 0 = no growth, -100 = all killed)
Settings in all cases: 10 µM

Consider `N#Cc1ncc(-c2cc(F)c(F)c(F)c2)c(NC2CCCCCC2)n1`, for which the growth was 100% in the assay on BT-549 breast; 95.5% in the assay with MDA-MB-435 melanoma; 92.8% in the assay with SW-620 colon; 79.1% in the assay on MCF7 breast; 84.4% in the assay on HCT-116 colon; 91.9% in the assay with HCC-2998 colon. In addition, the growth in the assay on KM12 colon is 78.7%.
For the compound `CCOCCOCCOCCOCCOCCOCCOCCOCCOCCO` (tested in a mixture with another compound), the growth was -52.7% (active) with BT-549 breast; 19.4% with MDA-MB-435 melanoma; 18.6% with SW-620 colon; 3.56% (active) with MCF7 breast; 3.57% (active) in the assay on HCT-116 colon; 9.05% (active) with HCC-2998 colon. For the same compound, the growth in the assay with KM12 colon was -18.3% (active).
Regarding `COc1ccc(-c2nnc(-c3c(-c4ccccc4)nc4ncccn34)o2)cc1OC`, the growth with BT-549 breast was 88.6%; in the assay with MDA-MB-435 melanoma, 117%; in the assay on SW-620 colon, 109%; with MCF7 breast, 102%; in the assay with HCT-116 colon, 103%; in the assay with HCC-2998 colon, 106%. Moreover, the growth with KM12 colon was 100%.
With `COC(=O)C1(C)Cc2cc(OC(C)=O)c(OC(C)=O)cc2N1` (stereo not drawn), the growth is 98.8% in the assay with BT-549 breast; 73.9% with MDA-MB-435 melanoma; 58.6% in the assay on SW-620 colon; 51.7% with MCF7 breast; 35.1% in the assay on HCT-116 colon; 112% in the assay on HCC-2998 colon. Moreover, the growth in the assay on KM12 colon was 85.9%.
As for `COc1cc(Cl)cc(-c2nn(-c3cccc(NC(=O)Nc4ccc(Cl)c(C(F)(F)F)c4)c3)cc2-c2ccncc2)c1`, the growth in the assay with BT-549 breast is 9.81% (active); with MDA-MB-435 melanoma, -16.8% (active); with SW-620 colon, 12.7%; in the assay with MCF7 breast it was 2.57% (active); with HCT-116 colon, 3.39% (active); with HCC-2998 colon, 18.1%. In addition, in the assay on KM12 colon, the growth was 9.1% (active).
With `O=C1c2ccc3c4c(ccc(c24)C(=O)N1CCNCc1ccccc1)C(=O)N(CCNCc1ccccc1)C3=O`, the growth with BT-549 breast is -21.3% (active); in the assay on MDA-MB-435 melanoma, -75.6% (active); with SW-620 colon, 3.88% (active); in the assay on MCF7 breast it was -45.4% (active); with HCT-116 colon, -18% (active); in the assay on HCC-2998 colon, -92.2% (active). In addition, the growth with KM12 colon is -43.3% (active).
With `CSc1cc(SC)ncn1`, the growth is 104% in the assay on BT-549 breast; 115% in the assay with MDA-MB-435 melanoma; 103% in the assay with SW-620 colon; 97.8% with MCF7 breast; 102% in the assay with HCT-116 colon; 111% in the assay with HCC-2998 colon. Further, the growth in the assay with KM12 colon was 108%.
Consider `Cc1cn(C2CCCCO2)c(=O)nc1NO` (stereo not drawn), for which the growth in the assay on BT-549 breast is 107%; with MDA-MB-435 melanoma, 97.6%; in the assay with SW-620 colon, 105%; in the assay with MCF7 breast, 80.3%; with HCT-116 colon, 111%; in the assay with HCC-2998 colon, 101%. For the same compound, the growth in the assay with KM12 colon was 102%.
`CCN(CC)Cc1cc(Nc2ccnc3cc(Cl)ccc23)ccc1OC`: the growth in the assay on BT-549 breast was 110%; with MDA-MB-435 melanoma, 77.9%; in the assay with SW-620 colon it was 64.1%; with MCF7 breast, 86.7%; in the assay with HCT-116 colon, 69.1%; with HCC-2998 colon, 81%. Besides, the growth in the assay with KM12 colon was 83.5%.
`O=C1NC(=O)N(Cc2ccccc2)CC1Br` (stereo not drawn): the growth in the assay with BT-549 breast was 94.5%; in the assay on MDA-MB-435 melanoma, 62.9%; with SW-620 colon, 51.7%; with MCF7 breast it was 56.6%; with HCT-116 colon, 28.1%; with HCC-2998 colon it was 95.4%. Also, the growth in the assay on KM12 colon was 106%.
Turning to `Cc1cc2c(C)c3cc(C)c(N)cc3nc2cc1N`, the growth in the assay on BT-549 breast was 57.8%; with MDA-MB-435 melanoma it was 12%; with SW-620 colon it was 4.58% (active); in the assay with MCF7 breast it was -4.55% (active); with HCT-116 colon, -9.81% (active); with HCC-2998 colon, 28.3%. Moreover, the growth in the assay with KM12 colon was 9.44% (active).
For `COc1cc(OC)cc(-c2cncn2-c2ccc(-c3nc4cc(OC)cc(OC)c4s3)cc2)c1`, the growth with BT-549 breast is 46.6%; with MDA-MB-435 melanoma, -16.3% (active); in the assay on SW-620 colon, 48.2%; in the assay on MCF7 breast it was 20.9%; in the assay with HCT-116 colon, 36.8%; in the assay with HCC-2998 colon it was 70.2%. Also, in the assay with KM12 colon, the growth is 38.5%.
For the compound `Cc1ccc(NC(=O)Nc2cccnc2)cc1NC(=O)Nc1cccnc1`, the growth is 98.1% with BT-549 breast; 73.9% with MDA-MB-435 melanoma; 108% in the assay on SW-620 colon; 81% in the assay on MCF7 breast; 90.2% in the assay with HCT-116 colon; 87.7% in the assay with HCC-2998 colon. Moreover, the growth with KM12 colon is 87.2%.
As for `Fc1ccc(-c2nnc(-c3c(-c4ccc(F)cc4)nc4ccccn34)o2)cc1`, the growth in the assay on BT-549 breast was 60.2%; in the assay with MDA-MB-435 melanoma, 85.1%; in the assay on SW-620 colon, 91.1%; with MCF7 breast it was 59.8%; with HCT-116 colon, 45.4%; in the assay on HCC-2998 colon, 94.1%. The growth in the assay with KM12 colon was 79.9%.
Take `O=S(=O)(NCCNc1nccc(-c2c(-c3ccc(F)cc3)nc3sccn23)n1)c1ccc2ccccc2c1`: the growth with BT-549 breast is 92.5%; in the assay on MDA-MB-435 melanoma it was 56.4%; in the assay on SW-620 colon, 97.5%; with MCF7 breast it was 38.2%; in the assay on HCT-116 colon, 61.8%; in the assay with HCC-2998 colon it was 82.6%. In addition, in the assay with KM12 colon, the growth was 75.6%.
With `COc1ccc(-c2nc3sc(-c4ccc(OC)cc4)c(-c4ccc(OC)cc4)n3c2/C=C/c2ccc(C(C)C)cc2)cc1`, the growth is 98.6% in the assay on BT-549 breast; 98.7% with MDA-MB-435 melanoma; 99.7% in the assay on SW-620 colon; 90.4% in the assay with MCF7 breast; 94.4% in the assay on HCT-116 colon; 111% with HCC-2998 colon. Also, in the assay on KM12 colon, the growth is 102%.
Regarding `CC(C)(Cl)CCC1=C(Cl)C(=O)c2ccccc2C1=O`, the growth was 66.5% with BT-549 breast; 66.4% with MDA-MB-435 melanoma; 7.89% (active) in the assay on SW-620 colon; -0.254% (active) in the assay with MCF7 breast; 17.2% in the assay with HCT-116 colon; 74.3% with HCC-2998 colon. Moreover, the growth with KM12 colon is 35.7%.
Turning to `Cc1ccc(NC(=O)Nc2nc3ccccc3s2)cc1NC(=O)Nc1nc2ccccc2s1`, the growth was 104% in the assay with BT-549 breast; 97.1% in the assay on MDA-MB-435 melanoma; 102% in the assay with SW-620 colon; 64.6% with MCF7 breast; 84.9% with HCT-116 colon; 93.4% with HCC-2998 colon. Moreover, the growth with KM12 colon is 88.2%.
As to `C/C(=N\Nc1nc2ccccc2s1)c1ccncn1`, the growth in the assay on BT-549 breast was 46.3%; with MDA-MB-435 melanoma, 46.2%; in the assay on SW-620 colon, 31.2%; in the assay on MCF7 breast it was 4.99% (active); in the assay on HCT-116 colon, 5.21% (active); in the assay with HCC-2998 colon, 46.3%. Also, the growth in the assay on KM12 colon was 39.1%.
Consider `CCCCCCCCCCCCCCCC(=O)OC1[C@@H](OC(=O)CCCCCCCCCCCCCCC)[C@@H](C(=O)N[C@@H](CCCCN)C(=O)OC)O[C@H]1n1cnc2c(=O)[nH]c(NC(=O)C(C)C)nc21` (stereo partly drawn), for which the growth in the assay on BT-549 breast is 105%; with MDA-MB-435 melanoma, 99.6%; with SW-620 colon, 104%; in the assay with MCF7 breast, 96.4%; in the assay with HCT-116 colon it was 85.4%; with HCC-2998 colon, 101%. In addition, in the assay with KM12 colon, the growth is 95%.
Consider `COc1ccc(N2C(=O)C3c4[nH]c5ccc(OCc6ccccc6)cc5c4C4CCC(C(C)C)CC4C3C2=O)cc1` (stereo not drawn), for which the growth in the assay with BT-549 breast was 104%; in the assay with MDA-MB-435 melanoma, 104%; in the assay with SW-620 colon it was 87.9%; in the assay with MCF7 breast, 95.2%; with HCT-116 colon it was 109%; in the assay on HCC-2998 colon, 116%. The growth with KM12 colon was 105%.
Regarding `COc1cc(Cl)cc(-c2nn(-c3cccc(NC(=O)Nc4cc(C(F)(F)F)cc(C(F)(F)F)c4)c3)cc2-c2ccncc2)c1`, the growth in the assay with BT-549 breast was 6.61% (active); in the assay on MDA-MB-435 melanoma, -19.5% (active); in the assay with SW-620 colon, 7.18% (active); in the assay on MCF7 breast, 3.81% (active); with HCT-116 colon, -4.6% (active); in the assay with HCC-2998 colon, 9.5% (active). In addition, the growth in the assay with KM12 colon was 12.2%.
For `O=C(CC(C(=O)c1ccccc1)N1CCOCC1)c1ccccc1` (stereo not drawn), the growth in the assay on BT-549 breast was 99.6%; in the assay with MDA-MB-435 melanoma it was 107%; with SW-620 colon, 60.8%; with MCF7 breast, 43.4%; in the assay with HCT-116 colon, 77.3%; in the assay with HCC-2998 colon it was 104%. For the same compound, the growth in the assay with KM12 colon is 105%.
On to `CCCCCCN1CCN(Cc2ccc(N(CC)CC)cc2)C(=O)C1=O`, for which the growth is 68.1% in the assay on BT-549 breast; -79.5% (active) in the assay on MDA-MB-435 melanoma; 24% with SW-620 colon; 17.2% with MCF7 breast; 34.2% in the assay with HCT-116 colon; 52% with HCC-2998 colon. In the assay with KM12 colon, the growth was 28.5%.
